Measured values from PubChem BioAssay AID720597 (Broad Institute, 2013).
Measured potencies and affinities stand elsewhere. Activity calls are given as the source filed them.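 Rule for the calls: active = fitted half-maximal dose no more than twice the top valid tested dose, for compounds that lower signal; inconclusive = fit invalid, or curve flat with activity between -70 and -30; inactive = potency past limit, curve flat within ±30, or signal increasing.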

molecular target: NAD-dependent protein deacylase sirtuin-5, mitochondrial (Homo sapiens) (UniProt Q9NXA8); assay: SIRT5 deacylase inhibitors, dose response, biochemical, fluorescence imaging, cherry-pick, set 6 (AID 720597); conditions: Purified SirT5, succinyl-peptide-AMC/trypsin fluorescence; series mostly up to 15 µM; activity change, negative = inhibition: at the top concentration;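 note: lower AMC signal can also come from blocking the trypsin step; 0% = median of neutral control wells and -100% = median of positive control wells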
Sequence (Q9NXA8 whole entry, looked up): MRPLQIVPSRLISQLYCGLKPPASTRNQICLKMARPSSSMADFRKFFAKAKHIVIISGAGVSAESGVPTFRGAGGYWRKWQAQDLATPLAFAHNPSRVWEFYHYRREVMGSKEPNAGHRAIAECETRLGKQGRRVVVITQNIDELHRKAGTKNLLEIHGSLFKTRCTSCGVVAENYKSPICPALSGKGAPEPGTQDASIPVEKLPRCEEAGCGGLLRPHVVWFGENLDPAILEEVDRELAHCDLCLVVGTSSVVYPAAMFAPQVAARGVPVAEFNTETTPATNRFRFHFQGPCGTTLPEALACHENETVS

Activity change, negative = inhibition, inactive:
O=C(C[C@H]1C[C@@H]2c3cc(NC(=O)C4CCC4)ccc3O[C@@H]2[C@@H](CO)O1)NCc1ccc(-c2ccccc2)cc1 -10.6%
Cc1ccc(S(=O)(=O)Nc2ccc3c(c2)C(=O)N([C@H](C)CO)C[C@@H](C)[C@@H](CN(C)S(=O)(=O)c2ccccc2)OCCCC[C@@H](C)O3)cc1 5.85%
COc1ccc(S(=O)(=O)N(C)C[C@H]2Oc3cc(C#CC4CC4)ccc3S(=O)(=O)N([C@@H](C)CO)C[C@@H]2C)cc1 11.5%
COc1ccc(S(=O)(=O)Nc2ccc3c(c2)C(=O)N([C@@H](C)CO)C[C@H](C)[C@@H](CN(C)S(=O)(=O)c2ccccc2)OCCCC[C@@H](C)O3)cc1 6.19%
Cc1ccc(S(=O)(=O)N(C)C[C@@H]2OCCCC[C@H](C)Oc3ccc(NS(=O)(=O)c4ccc(Cl)cc4)cc3C(=O)N([C@H](C)CO)C[C@@H]2C)cc1 -16.7%
O=C(CCN1CCCCC1)N[C@H]1CC[C@H](CC(=O)N2CCC(Cc3ccccc3)CC2)O[C@@H]1CO -12.6%
C[C@@H]1CN([C@H](C)CO)C(=O)CCCn2cc(nn2)CO[C@H]1CN(C)S(=O)(=O)c1ccc(F)cc1 -5.68%
COc1ccc(S(=O)(=O)N(C)C[C@H]2OCCCC[C@@H](C)Oc3ccc(NS(=O)(=O)c4ccc(C)cc4)cc3C(=O)N([C@@H](C)CO)C[C@H]2C)cc1 -14.3%
CN(C)C(=O)c1cccc(-c2ccc([C@@H]3[C@@H](CO)N4CCCCN(S(C)(=O)=O)C[C@@H]34)cc2)c1 19.7%
COc1ccc(S(=O)(=O)Nc2ccc3c(c2)C(=O)N([C@@H](C)CO)C[C@@H](C)[C@H](CN(C)Cc2ccc(-c4ccccc4)cc2)O3)cc1 -10.6%
COc1ccc(S(=O)(=O)N(C)C[C@H]2OCCCC[C@@H](C)Oc3ccc(NS(=O)(=O)c4ccc(F)cc4)cc3C(=O)N([C@@H](C)CO)C[C@@H]2C)cc1 -7.85%
CCS(=O)(=O)N1CC(=O)N2[C@H](CO)[C@H](c3ccc(C4=CCCCC4)cc3)[C@@H]2C1 19.9%
C[C@H]1CN([C@@H](C)CO)S(=O)(=O)c2ccc(C#CC3CCCC3)cc2O[C@@H]1CN(C)C(=O)Nc1cc(F)ccc1F 21%
